Screens as filed in PubChem BioAssay.
BAZ2B block: qHTS Assay for Inhibitors of BAZ2B; Bromodomain adjacent to zinc finger domain protein 2B (Homo sapiens), Q9UIF8; AlphaScreen BAZ2B-H3K14Ac peptide displacement; Potency, µM (top dose mostly 114 µM), usual class: inhibitors; hit rate 4.4% among 360,000; AID 504333, 2011; further: nearly all actives have a fitted effect of over 60% in size
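AlphaScreen displacement: compounds (up to 110uM) incubated 30 min at room temperature with a preformed 50 nM BAZ2B/50 nM biotinylated H3K14Ac peptide complex in PBS pH 7.4 with Tween-20. Donor and acceptor beads at 10 ug/mL final added, 20 min light-protected before reading.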
GLS inhibitor: qHTS for Inhibitors of Glutaminase (GLS); AID 624170, 2012; GLS enzymatic activity, qHTS titration; Glutaminase kidney isoform, mitochondrial (Homo sapiens), O94925; hit rate 0.21% among 410,000; Potency, µM (top dose mostly 45.5 µM), usual class: inhibitors
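Coupled fluorescence readout: glutamate oxidase/HRP/Amplex Red detect glutamate formed by hKGA from L-glutamine (1 mM solution added). Buffer 45 mM KH2PO4 pH 8.2, 0.02% Tween-20; reads at t0 and 30 min RT.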
JMJD2A Tudor: qHTS Assay for Inhibitors of JMJD2A-Tudor Domain; Lysine-specific demethylase 4A (Homo sapiens), O75164; AlphaScreen JMJD2A-Tudor / H3K4me3 peptide binding; Potency, µM (titrated, usually from 114 µM), actives largely listed as inhibitors; hit rate 4.4% among 390,000; AID 504339, 2011; further: nearly all actives have a fitted effect of over 50% in size
HP1b chromo inh: HTS for Inhibitors of HP1-beta Chromodomain Interactions with Methylated Histone Tails. Chromobox protein homolog 1 (Homo sapiens), P83916. AlphaScreen HP1-beta / biotin-H3K9me3 peptide binding. Potency, µM (titrated, usually from 114 µM), actives largely listed as inhibitors. hit rate 0.56% among 390,000; further: nearly all actives have a fitted effect of over 70% in size
Target sequence (P83916 whole entry, looked up): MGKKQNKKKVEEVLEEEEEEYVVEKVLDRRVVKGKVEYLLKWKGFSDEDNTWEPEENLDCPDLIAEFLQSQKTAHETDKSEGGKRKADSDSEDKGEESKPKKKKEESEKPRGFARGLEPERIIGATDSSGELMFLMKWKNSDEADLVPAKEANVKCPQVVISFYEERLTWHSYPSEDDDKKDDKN
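AlphaScreen: HP1-beta (50 nM) preformed 30 min with biotin-H3(1-18)K9me3 peptide (50 nM) in PBS pH 7.4, 0.01% Tween-20. Compound added for 30 min at RT, then streptavidin donor/nickel chelate acceptor beads (10 ug/mL) for 30 min.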
G9a inh: qHTS Assay for Inhibitors of Histone Lysine Methyltransferase G9a. hit rate 8.8% among 350,000. G9a H3K9 monomethylation, AlphaScreen, 2 h. Histone-lysine N-methyltransferase EHMT2 (Homo sapiens), Q96KQ7. Potency, µM (doses to about 102 µM), actives largely listed as inhibitors; further: nearly all actives have a fitted effect of over 75% in size
Target sequence (Q96KQ7 913-1193 limits assumed): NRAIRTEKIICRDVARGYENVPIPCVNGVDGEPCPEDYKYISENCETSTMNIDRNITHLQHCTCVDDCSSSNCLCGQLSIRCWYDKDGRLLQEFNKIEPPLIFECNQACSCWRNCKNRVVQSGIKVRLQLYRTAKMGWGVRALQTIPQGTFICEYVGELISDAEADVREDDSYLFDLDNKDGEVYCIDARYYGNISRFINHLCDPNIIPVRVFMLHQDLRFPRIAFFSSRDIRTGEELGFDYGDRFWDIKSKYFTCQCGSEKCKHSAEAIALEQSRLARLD
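Chemiluminescent proximity detection of H3K9 monomethylation, read after 10 min bead incubation in the dark. Reaction: 20 nM G9a, 500 nM biotin-H3K9 peptide, 20 uM SAM cofactor, 2 h, room temperature, following 15 min enzyme-compound preincubation.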
Numbers stand for hits; i = inactive; ? = inconclusive; nt = no result shown; ! = not confirmed by another sample; [ ] = another dose, or the depositor's remark. The list is not random: actives were taken first. Their share in the collection is about 10%. The call rests on the fitted dose curve; in most records, active means well fitted curve in the direction sought with a large enough effect; inconclusive means small, poorly fitted or top-dose-only effect, or another doubt; inactive means no such curve, though single readings can be large; an effect the other way counts as inactive or inconclusive.

SMILES	BAZ2B block	GLS inhibitor	JMJD2A Tudor	HP1b chromo inh	G9a inh
O=C(NCc1ccc2c(c1)OCO2)C1CCCN(C(=O)c2ccc(Cl)cc2)C1 (stereo not given)	i	i	i	i	i
OC(c1ccccc1)(c1nc(-c2ccc3c(c2)OCO3)cs1)C(F)(F)F (stereo not given)	nt	i	nt	nt	nt
CCNc1nc(NCC)nc(OCC(=O)O)n1	i	i	i	i	?
Cc1ccc(S(=O)(=O)C(C)C(=O)NCCS(=O)(=O)c2ccc(Cl)cc2)cc1 (stereo not given)	i	i	i	i	i
COc1cc(C2Nc3ccc4ncccc4c3C3=C2C(=O)CCC3)ccc1O (stereo not given)	i	i	?	i	50µM
C/C(=C/c1oc2ccc(O)cc2c1[N+](=O)[O-])N(C)C	?	i	i	i	79µM
Cc1ccc2oc(=O)c3cc(C(=O)NCCCN4CCc5ccccc5C4)sc3c2c1	?	i	i	i	32µM
O=C(CNC(=O)c1ccccc1Cl)N/N=C/c1ccc2c(c1)OCO2	i	i	i	i	i
Cc1ccccc1/C=N/Nc1nc2ccccc2c(=O)n1O	i	i	i	i	14µM
O=C(COC(=O)Cc1ccc(S(=O)(=O)N2CCOCC2)s1)NCCc1ccccc1	50µM	i	i	i	?
COc1cccc(/C=C/C(=O)c2ccc(C)c([N+](=O)[O-])c2)c1	i	i	i	i	?
CC(=O)CC1(C)OC(N)=C(C#N)C1(C#N)C#N (stereo not given)	i	i	i	i	nt
O=C(NCc1ccco1)c1cnc2n(c1=O)CCS2	i	i	i	i	50.1µM
CCCN1C(=O)/C(=C/C=C2\N(CC)c3ccccc3C2(C)C)SC1=S	1.8µM	i	11µM	10µM	?
COc1ccc2c(c1)CC/C(=C\C=C\c1ccccc1)C2=O	i	i	i	i	?
O=C(O)c1ccccc1C=NN=C1c2ccccc2-c2ccccc21	nt	i	?	?	nt
CCN1/C(=C2\C(=O)N(C)C(=S)N2C)C=Cc2ccccc21	50µM	?	i	?	10µM
COc1cc(S(=O)(=O)NCC(c2ccco2)N2CCCCC2)ccc1NC(C)=O (stereo not given)	i	i	i	i	?
CC1CN(S(=O)(=O)c2ccc(C(=O)Nc3nnc(-c4ccccn4)o3)cc2)CC(C)O1 (stereo not given)	nt	i	89µM	i	i
NNc1ccccc1C(F)(F)F	50µM	i	32µM	?	2.8µM
COC(=O)c1sc(NC(=S)NNC(=O)c2c(Br)c(C)nn2C)c(C(=O)OC)c1C	25µM	i	50µM	i	nt
CN(Cc1ccccc1)C(=O)CN1C(=O)NC(C)(c2ccc(C(C)(C)C)cc2)C1=O (stereo not given)	i	i	i	i	i
Cc1cc(C=O)c(C)n1-c1cc(C(=O)O)cc(C(=O)O)c1	18µM	18µM	?	25µM	nt
Cc1c(C)n(C)c2ccc(C(=O)NCCCN3CCCC3)cc12	?	i	?	i	50µM
CC(=O)c1c(C)nn(CCC(=O)O)c1C	i	?	40µM	?	i
SMILES	BAZ2B block	GLS inhibitor	JMJD2A Tudor	HP1b chromo inh	G9a inh
O=C(O)CSCC(=O)Nc1ccc(-c2nc3ccccc3s2)cc1	i	i	i	i	45µM
Cn1c(C(=O)N2CCN(Cc3ccccc3)CC2)cc2c(=O)n(C)c3ccccc3c21	i	i	?	i	44.7µM
CN(C)c1ccc(/C=C(\Cl)c2nc3ccccc3s2)cc1	45µM	i	i	i	14µM
CCC(=O)N(Cc1cc(=O)[nH]c2ccccc12)c1ccccc1C	i	i	i	?	45µM
COc1ccc(OC)c(-c2nc(CN(C)C(C)c3ccncn3)c(C)o2)c1 (stereo not given)	i	i	i	i	i
Cc1ccccc1NC(=O)c1nn(C)c(C(=O)Nc2ccccc2C)c1[N+](=O)[O-]	i	i	i	i	i
NNc1nc(-c2ccccc2)cs1	?	i	?	i	22µM
COc1ccc(NS(=O)(=O)c2ccc3[nH]c4c(c3c2)CCCC4)cc1Cl	?	i	?	i	i
COc1ccc(Br)cc1CN(C)C(=O)c1ccncc1	i	i	i	i	i
O=[N+]([O-])c1ccccc1/C=C/C=N/n1c(-c2cc(-c3ccccc3)n[nH]2)n[nH]c1=S	i	i	50µM	i	nt
CC(C)(C)C(=O)[C@@H]1[C@@H]2C(=O)N(C3CCCCC3)C(=O)[C@@H]2[C@H]2c3ccccc3C=CN12	i	nt	?	i	10µM
COC(=O)[C@]12CCCCC=C1N(Cc1ccco1)C(=O)[C@H](CC(=O)N1CCSCC1)C2	nt	i	nt	nt	nt
O=C(CN1CCCCCCC1)N/N=C/c1ccc(F)c(F)c1	i	i	3.16µM	i	?
COCCNc1oc(-c2ccco2)nc1S(=O)(=O)c1ccccc1	i	i	i	i	?
CCCCNC(=O)C1CCN(Cc2ccc(OCc3ccccc3)c(OC)c2)CC1	?	i	22µM	i	14µM
COc1cccc(-n2c(Cc3cc(=O)[nH]c(=O)[nH]3)nnc2SCc2cccnc2)c1	i	i	i	i	50.1µM
CC(=O)NC12CC3CC(C1)CC(C(=O)OCC(=O)NC(=O)c1cccn1C)(C3)C2	i	i	i	i	i
Cc1ccc(SCCNCc2ccco2)cc1	i	i	i	i	i
CCC(C)c1ccccc1OCCOCCN1CCCC1 (stereo not given)	?	i	2.51µM	?	12.6µM
O=[N+]([O-])c1cc(CN2CCCC2)c2cccnc2c1O	5µM	i	13µM	?	?
O=C(COc1ccc(-c2nnco2)cc1)NCc1ccccc1Cl	i	i	i	i	i
CCc1nn(CC(=O)NCCCN2CCN(C)CC2)c(=O)c2cc3sccc3n12	i	i	i	i	nt
CN1C(=O)c2ccc(N3CCCC3)cc2C1=O	i	i	i	i	i
COc1ccccc1C(=O)Nc1c(C(=O)N(CCN(C)C)Cc2ccco2)oc2ccccc12	?	i	45µM	i	40µM!
CCCOC(=O)/C(=C\C=C\c1ccccc1)NC(=O)c1ccccc1	i	i	i	i	i
CCn1c(SCC(=O)OCc2ccccc2)nnc1-c1ccco1	i	i	i	i	i[12.7 µM]
O=C(COC(=O)C1=COCCO1)Nc1ccc(Oc2ccccc2)cc1	i	nt	i	i	?
